{"source": "ChEMBL document CHEMBL4888484", "about": "“Replenishing the malaria drug discovery pipeline: Screening and hit evaluation of the MMV Hit Generation Library 1 (HGL1) against asexual blood stage Plasmodium falciparum ,using a nano luciferase reporter read-out” (2022)", "note": "In all, about 4,800 compounds went through this assay and about 420 (8.8%) showed an effect of 50% or more. Many of the other results were omitted from the sample, so strong results are more common in it than they were.", "data": [{"tested_on": "Plasmodium falciparum", "experiment": "Confirmatory screen in NF54 nanoGlo assay, in single point, at 2uM, 72h", "type": "functional, Erythrocyte", "conditions": "timepoint 72 hour", "units": {"% Inhibition": "%"}, "values": [{"molecule": "CCN(CC)CCCNC(=O)c1ccc(-c2nc(CS(=O)(=O)c3ccccc3)c(C)o2)cc1", "% Inhibition": -10}, {"molecule": "O=C1NCCCc2nn(Cc3cc(F)ccc3Br)cc21", "% Inhibition": -12}, {"molecule": "NC(=O)c1cccc(NC(=O)CC2=CCCCC2)n1", "% Inhibition": -11}, {"molecule": "C[n+]1ccc(-c2ncc(-c3ccccc3)o2)c2ccccc21", "% Inhibition": 75}, {"molecule": "C[C@H]1CC(C)(C)N(C)c2ccc(/C=C/c3c(C(=O)O)cnc4ccnn34)cc21", "% Inhibition": 7}, {"molecule": "O=C(CCc1ccccc1)N[C@@H](c1ccccc1)c1ccc2c3c(cccc13)CC2", "% Inhibition": -12}, {"molecule": "Cc1cc(C(=O)Nc2cc(C)nn2C)nc(N(C)C)n1", "% Inhibition": -1}, {"molecule": "O=C(N[C@H](c1ccccc1)C1CC1)N1CCN(S(=O)(=O)c2cccc(F)c2)CC1", "% Inhibition": 4}, {"molecule": "CCN1CCN(C2CCN(c3ncc(F)c(OC)n3)CC2)CC1", "% Inhibition": 48}, {"molecule": "CCN1c2cc(C(=O)NCc3ccncc3)ccc2C(=O)N2CCCC[C@H]21", "% Inhibition": -2}, {"molecule": "O=S(=O)(c1ccccc1Br)N1CC[C@H]1c1ccccc1", "% Inhibition": -6}, {"molecule": "CC(C)N1CCN(C(=O)CN2N=C(c3nc(-c4ccccc4)no3)CCC2=O)CC1", "% Inhibition": 5}, {"molecule": "CC(C)(C)c1nc(CNc2ccc(S(=O)(=O)CCO)cc2)no1", "% Inhibition": -9}, {"molecule": "CCn1c(C)cc(C(=O)O[C@@H](C)C(=O)Nc2ncccn2)c1C", "% Inhibition": -4}, {"molecule": "CCc1ccc(NCc2c(OCc3ccc(Br)cc3)ccc3ccccc23)cc1", "% Inhibition": -11}, {"molecule": "COc1ccc(NC(=O)C2=NN(CC(=O)Nc3cccc(OC)c3)C(=O)CC2)cc1", "% Inhibition": -12}, {"molecule": "COc1ccc(C(=O)C[n+]2cc(-c3ccc(OC)cc3)n3c2CCCC3)cc1", "% Inhibition": 60}, {"molecule": "CN([C@H]1CCc2ccccc21)S(=O)(=O)c1ccc2c(c1)CCC2", "% Inhibition": 7}, {"molecule": "COc1ccc([C@@H]2C=C(c3ccc(Cl)cc3)N=C3NC(NC(=O)c4ccccc4OC)=NN32)cc1", "% Inhibition": 97}, {"molecule": "O=C1CCC(=O)N1c1cnn(Cc2ccccc2)c1", "% Inhibition": 1}, {"molecule": "CCOc1cc(CNCCCn2ccnc2)ccc1OCc1ccccc1", "% Inhibition": 21}, {"molecule": "COc1ccc2cccc(NC(=O)c3cc(-c4cc(OC)c(OC)c(OC)c4)n[nH]3)c2n1", "% Inhibition": 64}, {"molecule": "O=C(Cc1ccc(Cl)cn1)Nc1ccnn1[C@H]1CCCc2ccccc21", "% Inhibition": -10}, {"molecule": "COc1ccc(Nc2nc(C(=O)Nc3ncc(C)s3)cs2)cc1OC", "% Inhibition": 17}, {"molecule": "O=C(Nc1ccccc1Cl)N1CCC(N2CCc3sccc3C2)CC1", "% Inhibition": 37}, {"molecule": "COCCCn1c(NS(=O)(=O)c2ccc3ccccc3c2)c(S(=O)(=O)c2ccc(C)cc2)c2nc3ccccc3nc21", "% Inhibition": 56}, {"molecule": "Cn1c(-c2ccc(-c3ccccc3)cc2)cn2cc(-c3cccc(Br)c3)nc12", "% Inhibition": 0}, {"molecule": "Cc1n(CC(=O)c2ccccc2)c2ccccc2[n+]1CC(=O)c1ccccc1", "% Inhibition": 68}, {"molecule": "CCCCN1C(=O)[C@H]2[C@H]([C@H](O)c3ccc(Cl)cc3)N[C@@]3(C(=O)Nc4ccccc43)[C@H]2C1=O", "% Inhibition": 25}, {"molecule": "Cc1nsc(N[C@@H]2C=C[C@H](CO)C2)n1", "% Inhibition": -3}, {"molecule": "CN(C)c1nc(CN2CCC[C@H](c3n[nH]c(-c4ccccc4)n3)C2)ns1", "% Inhibition": -1}]}]}
